According to ChEMBL document CHEMBL4513216, “Probing the Open Global Health Chemical Diversity Library for Multistage-Active Starting Points for Next-Generation Antimalarials” (ACS Infect Dis, 2020):
The campaign covered roughly 65,000 compounds. About 2,100 (3.2%) showed an effect of 50% or more. The median lay at about -52%. The list comes from a sample in which strong results are over-represented; it also holds similar structures and randomly drawn compounds.

system: Plasmodium falciparum; assay: Screen against P. falciparum Asexual Blood Stage (ABS), at 5uM; assay type: functional, Dd2; conditions: tested at 5 uM

Compound | INHIBITION [%]
CC(Oc1ccc2c(c1)OCO2)C(=O)N1CCC(N2CCOCC2)CC1 (centres undefined) | -162
OCc1ccccc1CNCC1CNc2ccnn2C1 (centres undefined) | 2.15
Cn1cc(CN2CC[C@@H]3[C@@H]2CCN3Cc2ccc3c(c2)OCO3)cn1 | -88.4
CC1=Nc2c(c(=O)[nH]n2C(C)C)C(c2ccc3nccnc3c2)S1 (centres undefined) | -82.6
O=C1CC2(CCN(Cc3ccoc3)CC2)CN1Cc1cc(F)cc(F)c1 | 56.5
O=C(CCN1CCCO1)N1CC[C@@H](c2ccc3ccccc3c2)[C@H](O)C1 | 15.7
Cc1oc(-c2ccccc2)nc1CN1CCC(c2ccnn2C)CC1 | -18.9
Cc1ccc(S(=O)(=O)N2CCc3nc(C4CCNCC4)ncc3C2)cc1 | -51.4
Cc1nc(N)sc1C(=O)N[C@H]1CN(CCO)C[C@@H]1C1CC1 | -82.2
O=C(CCc1nc(-c2ccsc2)no1)NCC1CCN(C2CC2)C1 (centres undefined) | 2.06
COc1ccc2[nH]nc(CN3CCC(C(C)N(C)C)CC3)c2c1 (centres undefined) | 64.4
CCC1CN(C)c2ccccc2CN1C(=O)Nc1cccc(F)c1 (centres undefined) | -107
CN(C)CCN(Cc1ccc(Cl)cc1)C(=O)c1ccn(C)c(=O)c1 | -73.6
CN(CC(=O)Nc1cnn(-c2ccccc2S(C)(=O)=O)c1)C1CC1 | -85.55
Cc1cc(N(Cc2ccccc2F)C2CC2)n2nc(C(F)(F)F)nc2n1 | 4
NC(=O)C1CCN(C(=O)NC2CCN(CC3CCCC3)C2)CC1 (centres undefined) | -53.5
CC(=O)c1cc(Br)cc(F)c1OCC(=O)NC(C)C | -96.4
O=C(NC1CCC1)[C@@H]1CCO[C@@H]2CCN(CCc3ccccc3)C[C@H]21 | 36.5
Cc1cc(C(=O)N2CCCC(n3cncn3)C2)nn1C (centres undefined) | -8.41
CN(C)S(=O)(=O)N1CCCC(c2nccnc2-c2cccc(Cl)c2)C1 (centres undefined) | -85.8
Cc1ccc(CN2C[C@@H](C(=O)Nc3cccnc3)C[C@H]3OCC[C@H]32)o1 | -35.4
O=C(c1cnc2[nH]c(=O)[nH]c(=O)c2c1)N1CCCC1C1CCCCC1 (centres undefined) | 0.342
CC(=O)N(Cc1ncc(C(C)C)o1)C1CCN(CC2CCC2)C1 (centres undefined) | -113
Cn1cnc2c1CCN(Cc1csc(-c3ccccc3F)n1)C2 | -58
Cc1cnn(CC2CN(CC(=O)Nc3cccnc3)CCO2)c1 (centres undefined) | -66
O=C(Cn1ccc2cc(Br)ccc21)NC[C@@H]1CCCN2CCCC[C@H]12 | -14

Compound | INHIBITION [%]
Cc1cccc(-c2noc(CN3CCOC(Cn4cccn4)C3)n2)c1 (centres undefined) | 51.2
Cc1nc(N2CCOCC2)nc2c1CCN(Cc1ccsc1)CC2 | -79.9
COc1cc(Cl)cc(CN2CCCC(N3CCCC3)C2)c1OC (centres undefined) | 64.1
CCC(CO)N(Cc1ccc(C(=O)O)cc1)Cc1ccsc1 (centres undefined) | -74.7
CS(=O)(=O)CCC(=O)N1C[C@H]2CC[C@@H](C1)N(Cc1ccccc1)C2=O | -72.6
Cc1nnc2n1CCN(C(=O)C(C)Oc1ccc(C#N)cc1)C2 (centres undefined) | -140
CC(C)CC(C)NC1CCN(c2cccc(-c3cscn3)c2)CC1 (centres undefined) | 51.8
CC(C)CCN1Cc2c(C(=O)N3CCCC3)nn(C)c2C1 | -58.9
Cc1cnn(CC(=O)N2CCC(Nc3ccc(C)nn3)CC2)c1 | 56.7
N#Cc1cccc(CNCCC(=O)N2CCc3sccc3C2)c1 | 21.5
CSCc1noc(CNC(=O)C2CCN(C3CCCCC3)CC2)n1 | -24.2
CC1CN(Cc2ccccc2)CCCN1CCCS(C)(=O)=O (centres undefined) | 53.2
c1cnc(N2CC3(CCN(C4CCOC4)CC3)c3ccccc32)nc1 (centres undefined) | -101
O=C(NCCN1CCCCC1)c1ccn(-c2ccccc2)n1 | -37.9
O=C(c1occc1CN1C(=O)Cc2ccccc21)N1CC(O)C1 | -89.1
COc1ccc2nnc(CCCC(=O)NCc3ccccc3OC)n2n1 | -64.6
N#CCCN(CCN1CCOCC1)Cc1ccc(F)c(Br)c1 | 52.6
Cc1ccccc1SCC(=O)NS(=O)(=O)c1ccc2c(c1)OCCO2 | -14.4
Cc1ccc2c(c1)C1(CCNCC1)CN2C(=O)C(C)C | 32.6
O=S(=O)(Cc1c(F)cccc1Cl)NCCCN1CCCCCC1 | 50.1
CN(Cc1ccco1)C[C@@H]1OC[C@H]2CN(Cc3nccs3)CC[C@H]21 | -48.2
O[C@@H]1C[C@H]2CN(Cc3ccccc3Cl)[C@H](Cc3ccccc3)CN2C1 | 56.3
CCCC(=O)N(CCCN1CCOCC1)c1nc2c(Cl)cccc2s1 | -1.93
O=C1N(Cc2cccc(F)c2)CCC12CCCN(c1ncc(F)cn1)C2 (centres undefined) | -95.8
CS(=O)(=O)NCc1nnc2n1CCN(Cc1ccncc1)C2 | -3.62
COCCC(=O)N1C[C@H]2CN(Cc3cccnc3)C(=O)[C@H]2C1 | -55.2

Compound | INHIBITION [%]
O=C(c1cccc(Cn2ccnc2)c1)N1CCCC(n2ccnc2)C1 (centres undefined) | -59.1
Cc1nnc(N2CCCC3(CN(Cc4ccc(F)cc4)CCO3)C2)o1 (centres undefined) | -65.4
CCCN1CCCn2c(nc(CNC(=O)c3nccn3C)cc2=O)C1 | -91.8
Cc1ccc(-n2cccn2)cc1S(=O)(=O)N1C[C@H](C2CC2)[C@@H](N)C1 | 41.6
COc1ccsc1C(=O)N1CCCC(n2cncn2)C1 (centres undefined) | -121
CCOc1ncccc1CNc1nnc(C)c(C)c1C#N | 60
CS(=O)(=O)NCCCN1CCCC1Cc1ccccc1 (centres undefined) | -29
Cc1nc(CN2CC[C@H](OCC3CC3)[C@@H]2Cc2cccnc2)cs1 | 60.4
NC(=O)CCNC(=O)NCC1(c2ccccc2Cl)CCC1 | -18.5
Cc1cccc(C(C(=O)NC(C)(C)CN2CCOCC2)N(C)C)c1 (centres undefined) | 32
Cn1nccc1-c1nc2c(cc1C(=O)O)CCN(C(=O)C1CC1)CC2 | -73.9
Cc1cccc(Cn2cc(Br)c(NS(C)(=O)=O)n2)c1 | -96.25
O=C(NCc1cc(Br)cs1)Nc1cn[nH]c1 | -116
Cc1ccc(CN2CC[C@H]3CO[C@H](CN(C)Cc4ccco4)[C@H]3C2)s1 | 58.7
Cc1cc(S(=O)(=O)N2CCC(N3CCC(O)C3)CC2)c(Cl)cc1Cl (centres undefined) | 69.3
CCc1cc(=O)[nH]c(-n2nc(C3CC3)cc2NC(=O)C2CC2)n1 | -66.5
Cc1cc(NC(=O)NC(C)CN2CCN(c3ccccc3)CC2)on1 (centres undefined) | 59.6
CC(O)CNCc1c[nH]nc1-c1cc2ccccc2o1 (centres undefined) | -15.3
CN(C)CCNC(=O)c1ccc2ccc(N(C)CC3CC3)n2c1 | 19.9
COc1c(CNCc2cccnc2N2CCN(C)CC2)c(C)nn1C | -95.3
CC(C)n1c(=O)c2ccccc2n(CCCN(C)C)c1=O | 59.5
CC(=O)N1CCCC2(C1)CN(C(=O)C1CCCCC1)CCO2 (centres undefined) | -104
COCCC1CN(c2nc(-c3ccccc3)nc3c2CCNC3)CCO1 (centres undefined) | -21.7
COc1c(CNC2CCCc3ccccc32)c(C)nn1C (centres undefined) | 3.18
CN1CCCc2c1nc1c(c2N)CCC1 | -49.7
O=C(CCN1CCCCC1c1cc2ccccc2[nH]1)N1CCOCC1 (centres undefined) | 39.3

Compound | INHIBITION [%]
Cc1cccn2cc(CNCc3cccc4c3OCCCO4)nc12 | 53.7
N#Cc1ccc(CN2CC3(CCCCN3c3cccnc3)CC2=O)cc1 (centres undefined) | 7.75
O=C(NCCC1=CCCCC1)NC1CCCc2c1cnn2CCO (centres undefined) | -134
Cc1nc(COC[C@@H]2CCC[C@@]23CN(C)CCO3)cs1 | 15.6
Cc1ccc(S(=O)(=O)NCCc2cccnc2)cc1C | -35.5
COCCOCC(=O)N1C[C@@H]2CC[C@H](Oc3ccccc3Cl)[C@@H]2C1 | -103
Cc1nnc(N2C[C@H]3OCC[C@H]3[C@H](C(=O)NCC3CC3)C2)s1 | 4.38
O=C(C1CCOC1)N1CCC2(CCN(Cc3nccs3)CC2)CC1 (centres undefined) | -146
N#CC1(NC(=O)Cc2cc(Cl)c3c(c2)OCCO3)CCC1 | -75
Cc1ccc2c(c1)OCCCC2NCc1nccn1Cc1ccccc1 (centres undefined) | -13.4
CCCn1cc(CNCC(c2ccc(C)s2)N2CCOCC2)cn1 (centres undefined) | 56.8
Cc1ccc(CNC(=O)c2ccc(=O)n(C)n2)c(OCC2CC2)c1 | -124
Cc1ccc(-c2nccn2-c2ccc(OC3CCN(C)CC3)cc2)o1 | 55.1
CCC(Nc1ccc(CCN2CCCCC2)cc1)C(N)=O (centres undefined) | 1.58
Cc1nc(CN2CCCC(N(C)CCCc3ccccc3)C2)no1 (centres undefined) | -0.463
CNCC(=O)N1CCC(c2ccnc(Nc3ccc(C)cn3)n2)C1 (centres undefined) | -163
COC[C@@]12CCO[C@@H]1CCN(Cc1ccc(C)s1)C2 | -35.8
CC(C)c1nc(CN(C)C(=O)c2cn3ccsc3n2)cs1 | -43.1
COc1ccccc1Oc1ncccc1CNC(=O)C1(C)CCCNC1 (centres undefined) | -45.9
COc1ccccc1N1CCC(NCc2c(C)noc2C)C1 (centres undefined) | 28.4
Cc1cnn(CC(C)NCc2nc(-c3cccs3)no2)c1 (centres undefined) | -73.4
COc1c(C(=O)NCC(C)C)nnn1Cc1ccccc1 | -128
CNC(=O)COC1COC2(CCN(Cc3ccncc3F)CC2)C1 (centres undefined) | -146
COc1ccccc1CC1CCCN(CC(=O)NC2CC2)C1 (centres undefined) | 16.1
COc1ccccc1C1(CNc2cn[nH]c(=O)c2Cl)CC1 | -7.64
CCOc1ccccc1CNC(=O)N1CCC(n2cncn2)CC1 | -19.1
